Laboratory results published in publication PMC12864922, “TDP-43 directly inhibits mRNA accumulation in neurites through modulation of mRNA stability”.
Over roughly 9,900 sequences, “r (bound/input frequency ratio)” has its median near 0.7; the highest 2% begin near 6.5. Shown is part of a subset that was picked to be rich in the highest values.

B1: ENSMUSG00000029028.135|Lrrc47 (ssRNA)
RNA: GGGAGUUCUACAGUCCGACGAUCGCUUCGAUAUCCGCAUGCUAAGGCAUUCUAUUGAACAGUAUUUAUUUUUCUACAACAUGUUAAUAGAAUUUUUUUUUAAAUCAGCUGUGCAUAGACAGUUGAGAACAUCAUGUUGUGAGUGUAAUCUUCUUAGAGCUUGUUUCCAGGCACCGUGCUGCCGCCAUGCUCCCAGGGCAGCAUCUGCCUUCCACGGCUGUGCUUGGAACUGUAGUGCUGGUCGUUGUUGGCACAUCUGCGCCUUGGCCAAGGAAGUUAUCUAUGUCCGUGUAGUCCUUUGUAGCUCUUGCGGUCGCACUAGUGUGGAAUUCUCGGGUGUCAAGG
B2: ENSMUSG00000031028.662|Tub (ssRNA)
RNA: GGGAGUUCUACAGUCCGACGAUCGCUUCGAUAUCCGCAUGCUACUGGACCCCAUACUGGUGACCAGCUUGGUGAGGACAGGCAAAAUUUCUCUAGCUGAGAGCACACUUAGCCAGUUUUCACGCCUAGAACAUAUAUGUCGAUUUGCACAUGAUUGUCUUUUCCUAUUUUGGAGUGGUCAGACAUUUUAUUUUUGUUCAAAAUUAUCUGGAGUUUUAGACAAACUUGCAAAACUGUGCUUUUAUUAAGUGACUUUUUGAAUAAACUUUUUGGUAUUCUGAAGCAAAUGUAUUUAUUUAUUGGUCUCUUGCGGUCGCACUAGUGUGGAAUUCUCGGGUGUCAAGG
B3: ENSMUSG00000028439.183|Fam219a|6:10;12:28;30:47;57:64 (ssRNA)
RNA: GGGAGUUCUACAGUCCGACGAUCGCUUCGAUAUCCGCAUGCUAUGUGCCACACCCACACACAUACACACACCCACACACACACACACACAUGUACCCGACACACACAUGAGCCUAUCUGUCCAGGGAACCAGAUUGGUGUCCGAGAUGAGGAAAUGGCUGUGGCCUGGGAAAUCAGUGAGAGGCCGCUUGGGAAUGAGAAUGCAGUGGACUGAAAGCACAGCCUGGCCAUCUGGAACCUGGGUUCUGGUCCCAGCCUCGGCAUUCUCCCUGAGCUCCUAAGCAAUUCCCAGGCUUCUCUAGGGCUCUUGCGGUCGCACUAGUGUGGAAUUCUCGGGUGUCAAGG
B4: ENSMUSG00000028439.183|Fam219a (ssRNA)
RNA: GGGAGUUCUACAGUCCGACGAUCGCUUCGAUAUCCGCAUGCUAUGUGCGUGUGCGUGUGUGUAUGUGUGUGCGUGUGUGUGUGUGUGUGUUGUACCCGAGUGUGUGUUGAGCCUAUCUGUCCAGGGAACCAGAUUGGUGUCCGAGAUGAGGAAAUGGCUGUGGCCUGGGAAAUCAGUGAGAGGCCGCUUGGGAAUGAGAAUGCAGUGGACUGAAAGCACAGCCUGGCCAUCUGGAACCUGGGUUCUGGUCCCAGCCUCGGCAUUCUCCCUGAGCUCCUAAGCAAUUCCCAGGCUUCUCUAGGGCUCUUGCGGUCGCACUAGUGUGGAAUUCUCGGGUGUCAAGG
B5: ENSMUSG00000028439.182|Fam219a (ssRNA)
RNA: GGGAGUUCUACAGUCCGACGAUCGCUUCGAUAUCCGCAUGCUAUGUGUGUGUGCGUGUGCGUGUGUGUAUGUGUGUGCGUGUGUGUGUGUGUGUGUUGUACCCGAGUGUGUGUUGAGCCUAUCUGUCCAGGGAACCAGAUUGGUGUCCGAGAUGAGGAAAUGGCUGUGGCCUGGGAAAUCAGUGAGAGGCCGCUUGGGAAUGAGAAUGCAGUGGACUGAAAGCACAGCCUGGCCAUCUGGAACCUGGGUUCUGGUCCCAGCCUCGGCAUUCUCCCUGAGCUCCUAAGCAAUUCCCAGGCUUCUCUCUUGCGGUCGCACUAGUGUGGAAUUCUCGGGUGUCAAGG
B6: ENSMUSG00000028439.181|Fam219a|7:16;18:22;24:40;42:59;69:76 (ssRNA)
RNA: GGGAGUUCUACAGUCCGACGAUCGCUUCGAUAUCCGCAUGCUAUGUGCCACACACACACCCACACCCACACACAUACACACACCCACACACACACACACACAUGUACCCGACACACACAUGAGCCUAUCUGUCCAGGGAACCAGAUUGGUGUCCGAGAUGAGGAAAUGGCUGUGGCCUGGGAAAUCAGUGAGAGGCCGCUUGGGAAUGAGAAUGCAGUGGACUGAAAGCACAGCCUGGCCAUCUGGAACCUGGGUUCUGGUCCCAGCCUCGGCAUUCUCCCUGAGCUCCUAAGCAAUUCCCAGCUCUUGCGGUCGCACUAGUGUGGAAUUCUCGGGUGUCAAGG
B7: ENSMUSG00000028439.181|Fam219a (ssRNA)
RNA: GGGAGUUCUACAGUCCGACGAUCGCUUCGAUAUCCGCAUGCUAUGUGCCUGUGUGUGUGCGUGUGCGUGUGUGUAUGUGUGUGCGUGUGUGUGUGUGUGUGUUGUACCCGAGUGUGUGUUGAGCCUAUCUGUCCAGGGAACCAGAUUGGUGUCCGAGAUGAGGAAAUGGCUGUGGCCUGGGAAAUCAGUGAGAGGCCGCUUGGGAAUGAGAAUGCAGUGGACUGAAAGCACAGCCUGGCCAUCUGGAACCUGGGUUCUGGUCCCAGCCUCGGCAUUCUCCCUGAGCUCCUAAGCAAUUCCCAGCUCUUGCGGUCGCACUAGUGUGGAAUUCUCGGGUGUCAAGG
B8: ENSMUSG00000028439.182|Fam219a|1:10;12:16;18:34;36:53;63:70 (ssRNA)
RNA: GGGAGUUCUACAGUCCGACGAUCGCUUCGAUAUCCGCAUGCUAACACACACACCCACACCCACACACAUACACACACCCACACACACACACACACAUGUACCCGACACACACAUGAGCCUAUCUGUCCAGGGAACCAGAUUGGUGUCCGAGAUGAGGAAAUGGCUGUGGCCUGGGAAAUCAGUGAGAGGCCGCUUGGGAAUGAGAAUGCAGUGGACUGAAAGCACAGCCUGGCCAUCUGGAACCUGGGUUCUGGUCCCAGCCUCGGCAUUCUCCCUGAGCUCCUAAGCAAUUCCCAGGCUUCUCUCUUGCGGUCGCACUAGUGUGGAAUUCUCGGGUGUCAAGG

biological target: TDP-43 (Homo sapiens, UniProt Q13148 1-414); test: RNA Bind-n-Seq with designed 260-mer pool; 25 mM Tris-HCl, 150 mM KCl, 3 mM MgCl2, BSA (printed 500 mg/mL), 20 units/mL SUPERase IN; pH not stated; 500 nM RNA pool, 1 h, 4 C; TDP-43 5, 50, 500 nM; high values mean tight binding; conditions: protein: recombinant; tags: SBP (GST cleaved off with PreScission; pGEX-GST-SBP)
Sequence (Q13148 whole entry): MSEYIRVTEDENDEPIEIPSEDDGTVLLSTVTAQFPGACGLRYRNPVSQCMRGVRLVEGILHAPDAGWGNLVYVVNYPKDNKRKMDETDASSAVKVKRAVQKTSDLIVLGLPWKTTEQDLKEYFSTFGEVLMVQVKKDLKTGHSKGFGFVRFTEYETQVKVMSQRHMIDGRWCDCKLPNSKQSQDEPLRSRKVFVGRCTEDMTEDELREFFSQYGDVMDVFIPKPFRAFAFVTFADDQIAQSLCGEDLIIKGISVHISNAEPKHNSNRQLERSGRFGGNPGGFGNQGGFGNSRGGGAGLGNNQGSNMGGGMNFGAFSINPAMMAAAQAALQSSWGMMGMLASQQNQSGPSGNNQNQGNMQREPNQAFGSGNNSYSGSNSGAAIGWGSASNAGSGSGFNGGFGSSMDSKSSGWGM
Summary of the method: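 For each oligo, R gives binding as its mapped-read-normalized abundance after pulldown divided by its abundance in input. Bead-captured SBP-tagged TDP-43 (5, 50 or 500 nM) was incubated with 500 nM of an in vitro-transcribed 260-nt 3′ UTR oligo pool for 1 h at 4 °C in 25 mM Tris-HCl, 150 mM KCl, 3 mM MgCl2, BSA and SUPERase IN on streptavidin beads. Washed, biotin-eluted RNA was reverse transcribed, PCR-amplified and sequenced.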

| Binder | binding signal |
| --- | --- |
| B1 | 0.359 R (bound/input frequency ratio) |
| B2 | 0.163 R (bound/input frequency ratio) |
| B3 | 2.29 R (bound/input frequency ratio) |
| B4 | 5.72 R (bound/input frequency ratio) |
| B5 | 6.82 R (bound/input frequency ratio) |
| B6 | 3.16 R (bound/input frequency ratio) |
| B7 | 6.58 R (bound/input frequency ratio) |
| B8 | 3.29 R (bound/input frequency ratio) |
